According to PubChem BioAssay (EPA / NIEHS):
Records with an inconclusive call do not appear. Activity calls are given as the source filed them. Rule for the calls: active = hit-call score of the fitted dose curve at least 0.9, where 1 is the maximum; inconclusive = response in the unintended direction; inactive = score below 0.9.

Molecular target: Estrogen receptor beta (Homo sapiens) (UniProt Q92731)
Assay: OT_ER_ERbERb_1440: Odyssey Thera (OT) 24-hour HEK293T Protein-Complementation Assay for Estrogen Receptor-beta/-beta Homodimer (AID 2283380);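 note: scored as signal increase over DMSO baseline for both agonists and antagonists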
Method in brief: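 HEK293T cells stably expressing ER beta LBD (aa 310-547) homodimer fragment-complementation reporter, dosed 24 h. Cells formaldehyde-fixed, Draq5-stained; gain in nuclear (agonist) or nuclear plus cytoplasmic (antagonist) fluorescence versus DMSO read by laser scanning cytometry.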

Chain of Estrogen receptor beta (Homo sapiens) (Q92731 whole entry, looked up): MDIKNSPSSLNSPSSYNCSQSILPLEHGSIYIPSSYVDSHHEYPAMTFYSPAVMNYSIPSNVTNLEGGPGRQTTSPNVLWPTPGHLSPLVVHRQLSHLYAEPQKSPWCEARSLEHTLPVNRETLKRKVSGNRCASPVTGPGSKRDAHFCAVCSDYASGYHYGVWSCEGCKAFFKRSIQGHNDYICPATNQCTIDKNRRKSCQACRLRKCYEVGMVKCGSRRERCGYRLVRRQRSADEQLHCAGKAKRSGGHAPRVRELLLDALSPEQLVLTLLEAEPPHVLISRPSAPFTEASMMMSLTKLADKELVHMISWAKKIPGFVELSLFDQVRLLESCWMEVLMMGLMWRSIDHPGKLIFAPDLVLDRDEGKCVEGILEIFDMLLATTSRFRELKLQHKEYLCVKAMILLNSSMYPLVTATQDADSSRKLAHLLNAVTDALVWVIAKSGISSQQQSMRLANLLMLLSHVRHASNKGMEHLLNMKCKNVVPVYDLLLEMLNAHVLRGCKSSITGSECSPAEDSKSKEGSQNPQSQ

Row | SMILES | outcome | AC50
1 | COP(=S)(OC)SCN1C(=O)c2ccccc2C1=O | inactive | 
2 | c1ccc2c(c1)-c1cccc3cccc-2c13 |  | 50 µM (active)
3 | CCC(C)c1ccc(O)cc1 (stereo unspecified) |  | 28.2 µM (active)
4 | CN(C)C(=O)Nc1ccc(Cl)cc1 | inactive | 
5 | Clc1ccccc1Cl |  | 7.71 µM (active)
6 | CN(C)[C@@H]1C(=O)C(C(N)=O)=C(O)[C@@]2(O)C(=O)C3=C(O)c4c(O)cccc4[C@@](C)(O)[C@H]3C[C@@H]12 | inactive | 
7 | O=[N+]([O-])C(Br)(CO)CO | inactive | 
8 | c1ccc2c(c1)oc1ccccc12 | inactive | 
9 | CC(C)(C)OOC(C)(C)CCC(C)(C)OOC(C)(C)C | inactive | 
10 | O=[N+]([O-])c1ccc(Oc2ccc(Cl)cc2Cl)cc1 | inactive | 
11 | OCCCl | inactive | 
12 | CCN(CC)CCO | inactive | 
13 | Cc1cc(N=Nc2ccccc2C)ccc1N |  | 12.2 µM (active)
14 | CC(O)CCO (stereo unspecified) | inactive | 
15 | O=P(OCCCl)(OCCCl)OCCCl | inactive | 
16 | CCOC(=O)[C@]1(c2ccccc2)Oc2ccccc2[C@@H]1N | inactive | 
17 | CCCCCCCCOC(=O)c1ccc(C(=O)OCCCCCCCC)c(C(=O)OCCCCCCCC)c1 | inactive | 
18 | Oc1ccc2ccc3cccc4ccc1c2c34 |  | 12 µM (active)
19 | Clc1ccc(Cl)c(Cl)c1 | inactive | 
20 | Cc1cccc(N)c1N | inactive | 
21 | CN(C)c1ccccc1 | inactive | 
22 | O=C(N[C@H](c1ccccc1)[C@@H]1CN2CCC1CC2)c1c(Cl)ccc(C(F)(F)F)c1Cl | inactive | 
23 | CS(=O)(=O)NC(=O)c1cc(Oc2ccc(C(F)(F)F)cc2Cl)ccc1[N+](=O)[O-] | inactive | 
24 | CCCCOC(=O)c1ccccc1C(=O)OCc1ccccc1 |  | 12.9 µM (active)
25 | Clc1ccc(C(c2ccc(Cl)cc2)C(Cl)(Cl)Cl)cc1 |  | 29.1 µM (active)
26 | ClCCOCCCl | inactive | 
27 | c1ccc(NNc2ccccc2)cc1 | inactive | 
28 | CN(C)c1ccc(C(=O)c2ccc(N(C)C)cc2)cc1 | inactive | 

Molecular target: Bile acid receptor (Homo sapiens) (UniProt Q96RI1)
Sequence (Q96RI1 whole entry, looked up): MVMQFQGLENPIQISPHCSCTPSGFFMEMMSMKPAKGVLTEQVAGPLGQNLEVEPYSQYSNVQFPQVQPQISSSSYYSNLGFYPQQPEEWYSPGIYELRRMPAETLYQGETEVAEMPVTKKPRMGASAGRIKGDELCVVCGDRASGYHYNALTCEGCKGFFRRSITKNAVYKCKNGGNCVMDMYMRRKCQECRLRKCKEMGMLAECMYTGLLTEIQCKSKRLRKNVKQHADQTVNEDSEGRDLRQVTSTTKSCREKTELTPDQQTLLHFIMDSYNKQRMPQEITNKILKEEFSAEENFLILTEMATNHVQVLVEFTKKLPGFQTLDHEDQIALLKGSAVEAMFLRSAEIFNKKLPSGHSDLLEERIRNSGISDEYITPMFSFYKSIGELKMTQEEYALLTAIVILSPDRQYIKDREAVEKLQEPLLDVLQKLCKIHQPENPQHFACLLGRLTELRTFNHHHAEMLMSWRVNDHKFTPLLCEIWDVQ
Assay: OT_FXR_FXRSRC1_0480: Odyssey Thera (OT) 8-hour HEK293T Protein-Complementation Assay for Farnesoid X receptor/SRC-1 Co-activator (AID 2283383)
Method in brief: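 Human kidney HEK293T cells carried FXR/SRC-1 fragment-complementation constructs. Compounds were added and incubated 8 h. Reporter reassembly upon receptor–co-activator interaction was then quantified by fluorescence, with curves fitted in the positive direction relative to DMSO.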

Row | SMILES | outcome | AC50
29 | COP(=S)(OC)SCN1C(=O)c2ccccc2C1=O | inactive | 
30 | CCC(C)c1ccc(O)cc1 (stereo unspecified) | inactive | 
31 | CN(C)C(=O)Nc1ccc(Cl)cc1 | inactive | 
32 | Clc1ccccc1Cl | inactive | 
33 | CN(C)[C@@H]1C(=O)C(C(N)=O)=C(O)[C@@]2(O)C(=O)C3=C(O)c4c(O)cccc4[C@@](C)(O)[C@H]3C[C@@H]12 | inactive | 
34 | OCCCl | inactive | 
35 | Cc1cc(N=Nc2ccccc2C)ccc1N | inactive | 
36 | O=P(OCCCl)(OCCCl)OCCCl | inactive | 
37 | CCOC(=O)[C@]1(c2ccccc2)Oc2ccccc2[C@@H]1N | inactive | 
38 | CCCCCCCCOC(=O)c1ccc(C(=O)OCCCCCCCC)c(C(=O)OCCCCCCCC)c1 | inactive | 
39 | Cc1cccc(N)c1N |  | 42.8 µM (active)
40 | CN(C)c1ccccc1 | inactive | 
41 | O=C(N[C@H](c1ccccc1)[C@@H]1CN2CCC1CC2)c1c(Cl)ccc(C(F)(F)F)c1Cl | inactive | 
42 | CS(=O)(=O)NC(=O)c1cc(Oc2ccc(C(F)(F)F)cc2Cl)ccc1[N+](=O)[O-] | inactive | 
43 | Clc1ccc(C(c2ccc(Cl)cc2)C(Cl)(Cl)Cl)cc1 |  | 11.2 µM (active)
44 | ClCCOCCCl | inactive | 
45 | c1ccc(NNc2ccccc2)cc1 | inactive | 
46 | CN(C)c1ccc(C(=O)c2ccc(N(C)C)cc2)cc1 |  | 49 µM (active)
